The results in this text go back to PubChem BioAssay (EPA / NIEHS).

Activity calls are given as the source filed them. Rule for the calls: active = hit-call score of the fitted dose curve at least 0.9, where 1 is the maximum; inactive = score below 0.9.

For experiment [1], the target named is Transcription factor E2F1 (Homo sapiens) (UniProt Q01094). Description: ATG_E2F_CIS: Attagene CIS-FACTORIAL HepG2 Assay for human E2F Transcription Factor 1 (AID 2282935). The settings on record: HepG2 Attagene cis-reporter, E2F reporter RNA transcripts; actives raise or lower the signal. The procedure, abridged: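 First, HepG2 cells were transfected with reporter transcription units. Next, they were dosed for 24 h. Then RNA was isolated, converted to cDNA, PCR-amplified, FAM-labeled, HpaI-digested and analyzed by capillary electrophoresis.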
Transcription factor E2F1 (Homo sapiens), sequence (Q01094 whole entry, looked up): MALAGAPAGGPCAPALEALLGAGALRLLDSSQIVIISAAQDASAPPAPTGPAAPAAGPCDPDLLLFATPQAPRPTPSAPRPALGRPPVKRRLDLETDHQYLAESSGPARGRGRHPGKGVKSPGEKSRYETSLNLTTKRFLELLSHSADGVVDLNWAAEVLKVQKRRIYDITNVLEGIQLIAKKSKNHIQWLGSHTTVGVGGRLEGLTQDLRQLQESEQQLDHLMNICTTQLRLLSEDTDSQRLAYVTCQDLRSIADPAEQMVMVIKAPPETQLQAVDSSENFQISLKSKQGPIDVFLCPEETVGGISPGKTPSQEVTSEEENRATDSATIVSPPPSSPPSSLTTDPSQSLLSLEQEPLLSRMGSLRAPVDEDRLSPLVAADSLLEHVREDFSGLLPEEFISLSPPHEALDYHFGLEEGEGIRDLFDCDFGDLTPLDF

The nature of experiment [2]: ATG_E_Box_CIS: Attagene CIS-FACTORIAL HepG2 Assay for human Enhancer Box (E-box) (AID 2282936). The settings on record: HepG2 E-box cis-reporter transcription, actives raise or lower the signal. The essentials:
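Endogenous transcription factor activity was sensed in human HepG2 liver cells through transfected cis-promoter reporter units. After 24 h of dosing, total RNA was reverse-transcribed and reporter cDNA resolved by capillary electrophoresis.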

A short description of experiment [3]: ATG_M_61_CIS: Attagene CIS-FACTORIAL HepG2 Assay for M61 Transcription Factor (Internal Marker) (AID 2282937). The settings on record: HepG2 Attagene CIS-FACTORIAL M61 internal marker reporter; actives raise or lower the signal. The essentials:
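Readout is reporter mRNA by RT-PCR, fluorescent primer extension and capillary electrophoresis, with gain or loss fitted relative to DMSO. Transfected HepG2 cells carrying endogenous-TF-driven cis reporters were exposed to chemicals for 24 hours.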

Experiment [4] is described as follows: ATG_EGR_CIS: Attagene CIS-FACTORIAL HepG2 Assay for human Early Growth Response 1 (EGR1) (AID 2282938). The settings on record: HepG2 Attagene CIS-FACTORIAL EGR reporter mRNA; actives raise or lower the signal. The procedure, abridged: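 After 24 h compound exposure, RNA from reporter-transfected HepG2 cells was reverse-transcribed, PCR-amplified, fluorescently labelled and resolved by capillary electrophoresis. EGR1 reporter transcript changes, up or down, were fitted against DMSO, reflecting endogenous transcription-factor activity.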

Experiment [5] in a line: ATG_M_19_CIS: Attagene CIS-FACTORIAL HepG2 Assay for M19 Transcription Factor (Internal Marker) (AID 2282939). The settings on record: HepG2 Attagene CIS-FACTORIAL M19 internal marker reporter; actives raise or lower the signal. The procedure, abridged: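 Readout: fluorescent reporter-transcript fragments by capillary electrophoresis after RT-PCR. Human HepG2 liver cells carried transfected MRTU constructs reporting endogenous transcription-factor activity; exposure 24 h. Gain or loss of signal fitted relative to DMSO.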

Experiment [6] is described as follows: ATG_ERE_CIS: Attagene CIS-FACTORIAL HepG2 Assay for Estrogen Response Element (ERE) (AID 2282940). Conditions: HepG2 ERE cis-reporter, Attagene RNA transcript; actives raise or lower the signal. The essentials: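 Readout: reporter mRNA induction by RT-PCR, FAM-labelled primer extension, HpaI digestion and capillary electrophoresis, 24 h after dosing transfected HepG2 cells. Endogenous transcription factors act on cis-element-regulated reporters. Gain or loss fitted against DMSO.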

The nature of experiment [7]: ATG_Ets_CIS: Attagene CIS-FACTORIAL HepG2 Assay for human Erythroblast Transformation Specific (ETS) (AID 2282941). Conditions: HepG2 ETS cis-reporter transcription, actives raise or lower the signal. The procedure, abridged: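 Multiplexed reporter transcript profiling: HepG2, 24 h treatment, total RNA to cDNA, PCR, 6-FAM labelling, HpaI cut, capillary electrophoresis. Gain- or loss-of-signal fitted against DMSO.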

Experiment [8] deals with Hepatocyte nuclear factor 3-beta (Homo sapiens) (UniProt Q9Y261). Description: ATG_FoxA2_CIS: Attagene CIS-FACTORIAL HepG2 Assay for human Forkhead box A2 (FOXA2) (AID 2282942). Conditions: HepG2 cis-reporter transcription factor activity, 24 h; actives raise or lower the signal. The essentials: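 Endogenous transcription factor activity is captured via cis-element-driven reporter transcripts in transfected HepG2. Total RNA taken at 24 h post-dosing; labelled RT-PCR products resolved by capillary electrophoresis. Gain or loss fitted versus DMSO.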
Hepatocyte nuclear factor 3-beta (Homo sapiens), sequence (Q9Y261 whole entry, looked up): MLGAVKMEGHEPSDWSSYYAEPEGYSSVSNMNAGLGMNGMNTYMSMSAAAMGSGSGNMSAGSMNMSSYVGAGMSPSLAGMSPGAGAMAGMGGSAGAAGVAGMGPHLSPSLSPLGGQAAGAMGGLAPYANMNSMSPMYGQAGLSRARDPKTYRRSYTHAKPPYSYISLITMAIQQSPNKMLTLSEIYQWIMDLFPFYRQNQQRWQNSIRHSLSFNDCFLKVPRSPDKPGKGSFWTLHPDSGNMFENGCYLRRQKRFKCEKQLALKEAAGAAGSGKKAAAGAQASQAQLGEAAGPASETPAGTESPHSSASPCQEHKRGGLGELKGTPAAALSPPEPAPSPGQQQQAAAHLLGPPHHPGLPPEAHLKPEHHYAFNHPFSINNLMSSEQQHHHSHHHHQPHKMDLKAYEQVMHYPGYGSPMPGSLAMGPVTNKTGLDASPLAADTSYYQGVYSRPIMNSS

Experiment [9] can be described thus: ATG_FoxO_CIS: Attagene CIS-FACTORIAL HepG2 Assay for human Forkhead box O (FoxO) (AID 2282943). The settings on record: HepG2 Attagene cis-reporter, FoxO element, mRNA; actives raise or lower the signal. The essentials:
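HepG2 cells transiently transfected with cis-promoter-driven multiple reporter transcription units; 24 h after chemical dosing, reporter mRNA quantified by RT-PCR, fluorescent primer extension, HpaI digestion and capillary electrophoresis. Bidirectional fitting versus DMSO baseline.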

Experiment [10] is described as follows: ATG_GATA_CIS: Attagene CIS-FACTORIAL HepG2 Assay for human GATA Binding Protein (AID 2282944). Conditions: HepG2 GATA cis-element reporter, Attagene multiplex mRNA; actives raise or lower the signal. The essentials:
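Read-out: fluorescent reporter mRNA fragments resolved by capillary electrophoresis after RT-PCR. Human liver HepG2 cells carried transiently transfected cis-regulated reporter constructs; chemicals incubated 24 h; gain or loss of signal fitted relative to DMSO.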

A short description of experiment [11]: ATG_GLI_CIS: Attagene CIS-FACTORIAL HepG2 Assay for human Zinc Finger Protein GLI1 (AID 2282945). Conditions: HepG2, Attagene cis-factorial reporter mRNA, GLI element; actives raise or lower the signal. The procedure, abridged: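 HepG2 cells transiently transfected with cis-promoter multiplexed reporter units report endogenous transcription factor activity. After 24 h chemical exposure, reporter mRNA was quantified by RT-PCR, 6-FAM labelling, HpaI digestion and capillary electrophoresis, with bidirectional fitting against DMSO.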

In experiment [12] the target is Bile acid receptor (Homo sapiens) (UniProt Q96RI1). Description: ATG_IR1_CIS: Attagene CIS-FACTORIAL HepG2 Assay for human Nuclear Receptor Subfamily 1 Group H Member 4 (NR1H4), IR1 submotif (AID 2282946). Conditions: IR1 reporter transcription, actives raise or lower the signal. The procedure, abridged:
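Readout: reporter transcript levels by RT-PCR with fluorescent capillary electrophoresis, from HepG2 cells transiently transfected with multiplexed cis-regulated reporters and dosed 24 h. Gain- or loss-of-signal fitted versus DMSO negative control.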

The nature of experiment [13]: ATG_GRE_CIS: Attagene CIS-FACTORIAL HepG2 Assay for human Glucocorticoid Response Elements (GRE) (AID 2282947). The settings on record: HepG2 GRE cis-reporter, Attagene multiplex mRNA; actives raise or lower the signal. The essentials: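 Cells (HepG2) bearing transfected cis-promoter reporter transcription units were treated with chemical for 24 hours. Reporter mRNA was measured via RT-PCR with capillary electrophoresis, and activity was fitted in both directions relative to DMSO.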

The nature of experiment [14]: ATG_ISRE_CIS: Attagene CIS-FACTORIAL HepG2 Assay for human Interferon Regulatory Factor 1 (IRF1) binding to an Interferon-Stimulated Response Element (ISRE) (AID 2282948). The settings on record: HepG2 ISRE cis-reporter (Attagene), mRNA transcription readout; actives raise or lower the signal. The procedure, abridged: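 Signal reflects induction or loss of ISRE-linked reporter mRNA in transiently transfected HepG2 cells after a 24 h treatment, detected by fluorescent RT-PCR fragments on capillary electrophoresis and normalised to DMSO.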

The nature of experiment [15]: ATG_M_32_CIS: Attagene CIS-FACTORIAL HepG2 Assay for M32 Transcription Factor (Internal Marker) (AID 2282949).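 Note: background control marker of the multiplexed CIS panel rather than a real target.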 Conditions: HepG2 Attagene cis-factorial M32 reporter, mRNA; actives raise or lower the signal. The procedure, abridged: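 HepG2 transfectants (cis-regulated reporter transcription units) dosed 24 h. Reporter mRNA by RT-PCR plus CE, analysed as gain or loss relative to DMSO.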

Experiment [16] is described as follows: ATG_M_06_CIS: Attagene CIS-FACTORIAL HepG2 Assay for M06 Transcription Factor (Internal Marker) (AID 2282950). The settings on record: HepG2 Attagene CIS-FACTORIAL M06 internal marker reporter; actives raise or lower the signal. The procedure, abridged: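 Terse: HepG2, transient MRTU transfection (FuGene 6), 24 h dosing; total RNA, oligo(dT) RT, PCR, FAM label, HpaI cut, capillary electrophoresis; bidirectional fit vs DMSO baseline; background-control endpoint.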

Experiment [17] addresses Hypoxia-inducible factor 1-alpha (Homo sapiens) (UniProt Q16665). Description: ATG_HIF1a_CIS: Attagene CIS-FACTORIAL HepG2 Assay for human Hypoxia Inducible Factor 1 (HIF1A) (AID 2282951). Conditions: HepG2 Attagene cis-factorial HIF1a reporter transcription; actives raise or lower the signal. The procedure, abridged:
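Activity is fitted in both directions relative to DMSO. Reporter transcripts are read by RT-PCR, fluorescent primer extension and capillary electrophoresis after 24 h chemical treatment. The cells are HepG2 carrying transiently transfected cis-element-driven reporter units responding to endogenous factors.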

The target of experiment [18] is Hepatocyte nuclear factor 6 (Homo sapiens) (UniProt Q9UBC0). Description: ATG_HNF6_CIS: Attagene CIS-FACTORIAL HepG2 Assay for human Hepatocyte Nuclear Factor 6 (HNF6) (AID 2282952). The settings on record: HepG2 Attagene cis-factorial HNF6 reporter transcription; actives raise or lower the signal. The essentials:
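Activity values derive from bidirectional fitting against DMSO of reporter mRNA levels, measured by capillary electrophoresis of labelled RT-PCR products from HepG2 cells exposed 24 h.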

The target in experiment [19] is Heat shock factor protein 1 (Homo sapiens) (UniProt Q00613). Description: ATG_HSE_CIS: Attagene CIS-FACTORIAL HepG2 Assay for human Heat Shock Transcription Factor 1 (HSE) (AID 2282953). The settings on record: HepG2 HSE cis-reporter, Attagene RNA transcription; actives raise or lower the signal. The procedure, abridged: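 Read-out: fluorescence of reporter-specific RT-PCR fragments separated by capillary electrophoresis. HepG2 carrying transfected cis-element reporter units; 24 h dosing; activity fitted in both directions relative to DMSO baseline.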
Heat shock factor protein 1 (Homo sapiens), sequence (Q00613 whole entry, looked up, the tested form may be a part): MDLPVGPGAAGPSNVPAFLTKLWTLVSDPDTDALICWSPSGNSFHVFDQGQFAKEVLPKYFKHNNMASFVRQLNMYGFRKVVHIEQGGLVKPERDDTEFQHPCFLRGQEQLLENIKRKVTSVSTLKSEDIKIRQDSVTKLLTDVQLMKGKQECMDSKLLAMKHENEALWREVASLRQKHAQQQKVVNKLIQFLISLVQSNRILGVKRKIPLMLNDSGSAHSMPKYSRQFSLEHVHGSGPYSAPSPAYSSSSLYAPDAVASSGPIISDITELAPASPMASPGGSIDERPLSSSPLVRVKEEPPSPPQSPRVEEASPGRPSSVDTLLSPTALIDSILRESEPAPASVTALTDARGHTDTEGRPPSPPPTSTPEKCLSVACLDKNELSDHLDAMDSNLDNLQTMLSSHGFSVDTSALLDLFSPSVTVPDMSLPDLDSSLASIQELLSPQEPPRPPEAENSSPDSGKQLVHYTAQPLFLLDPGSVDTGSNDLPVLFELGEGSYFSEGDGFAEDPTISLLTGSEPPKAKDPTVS

Experiment [20] is described as follows: ATG_MRE_CIS: Attagene CIS-FACTORIAL HepG2 Assay for human Metal Responsive Element (MRE) (AID 2282954). Conditions: HepG2 MRE cis-reporter transcription, Attagene multiplex; actives raise or lower the signal. The procedure, abridged:
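Cells were transfected with cis-promoter reporter transcription units, then dosed for 24 h. RNA was reverse-transcribed, amplified, fluorescently labelled and resolved by capillary electrophoresis, and activity was fitted in both directions relative to DMSO.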

Hypoxia-inducible factor 1-alpha (Homo sapiens), sequence (Q16665 whole entry, looked up): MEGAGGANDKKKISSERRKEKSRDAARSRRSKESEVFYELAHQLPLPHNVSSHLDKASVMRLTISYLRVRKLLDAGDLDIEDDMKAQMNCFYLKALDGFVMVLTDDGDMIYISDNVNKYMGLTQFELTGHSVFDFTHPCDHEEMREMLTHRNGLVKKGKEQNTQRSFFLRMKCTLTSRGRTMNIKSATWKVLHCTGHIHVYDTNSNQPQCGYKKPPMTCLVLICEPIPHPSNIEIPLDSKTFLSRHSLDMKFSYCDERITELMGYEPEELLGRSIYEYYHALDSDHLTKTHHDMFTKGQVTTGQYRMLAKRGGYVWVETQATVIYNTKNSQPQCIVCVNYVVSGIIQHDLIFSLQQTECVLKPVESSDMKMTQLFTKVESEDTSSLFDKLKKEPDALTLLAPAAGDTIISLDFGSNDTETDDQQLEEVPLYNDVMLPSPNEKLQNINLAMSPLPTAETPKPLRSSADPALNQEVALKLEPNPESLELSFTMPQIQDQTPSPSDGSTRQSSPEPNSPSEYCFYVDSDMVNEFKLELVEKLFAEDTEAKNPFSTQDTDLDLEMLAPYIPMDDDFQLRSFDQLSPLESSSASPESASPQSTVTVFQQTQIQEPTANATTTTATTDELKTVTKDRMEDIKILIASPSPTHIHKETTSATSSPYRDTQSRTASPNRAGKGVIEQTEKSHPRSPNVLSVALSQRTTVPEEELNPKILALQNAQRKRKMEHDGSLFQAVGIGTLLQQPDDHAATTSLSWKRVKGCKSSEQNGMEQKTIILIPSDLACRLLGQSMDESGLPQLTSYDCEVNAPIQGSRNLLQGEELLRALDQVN
Bile acid receptor (Homo sapiens), sequence (Q96RI1 whole entry, looked up): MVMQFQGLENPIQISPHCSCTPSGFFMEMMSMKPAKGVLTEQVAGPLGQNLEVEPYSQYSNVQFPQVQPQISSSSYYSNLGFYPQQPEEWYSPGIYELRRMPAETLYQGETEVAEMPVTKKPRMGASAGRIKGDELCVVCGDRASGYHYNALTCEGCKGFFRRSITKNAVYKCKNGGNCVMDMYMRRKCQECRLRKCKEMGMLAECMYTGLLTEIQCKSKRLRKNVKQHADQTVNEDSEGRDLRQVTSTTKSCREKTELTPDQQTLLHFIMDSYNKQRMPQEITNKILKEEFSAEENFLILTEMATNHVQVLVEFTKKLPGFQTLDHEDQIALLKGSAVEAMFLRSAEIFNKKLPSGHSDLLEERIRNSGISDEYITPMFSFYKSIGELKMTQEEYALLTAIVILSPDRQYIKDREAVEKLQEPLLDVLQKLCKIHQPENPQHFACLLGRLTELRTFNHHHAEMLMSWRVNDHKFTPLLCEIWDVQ
Hepatocyte nuclear factor 6 (Homo sapiens), sequence (Q9UBC0 whole entry, looked up): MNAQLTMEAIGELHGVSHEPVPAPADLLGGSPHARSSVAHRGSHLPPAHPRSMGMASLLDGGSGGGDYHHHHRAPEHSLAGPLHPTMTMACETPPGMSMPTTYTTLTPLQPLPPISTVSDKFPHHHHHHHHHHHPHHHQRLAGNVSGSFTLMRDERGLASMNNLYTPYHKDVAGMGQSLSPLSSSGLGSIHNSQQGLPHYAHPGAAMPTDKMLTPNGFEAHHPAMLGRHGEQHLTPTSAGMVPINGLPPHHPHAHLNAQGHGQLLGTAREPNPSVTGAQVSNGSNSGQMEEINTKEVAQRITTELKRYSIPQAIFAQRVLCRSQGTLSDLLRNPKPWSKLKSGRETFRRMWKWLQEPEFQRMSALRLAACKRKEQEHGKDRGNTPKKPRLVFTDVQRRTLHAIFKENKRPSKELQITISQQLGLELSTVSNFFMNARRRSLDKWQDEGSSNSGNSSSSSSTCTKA

Turning to `CC(O)C(F)(F)C(F)(F)F` (stereo not drawn), the result in [1], in experiment [2], in [3], in experiment [4], in [5] and in experiment [6] was inactive. The call in experiment [7], in experiment [8], in experiment [9], in experiment [10], in experiment [11] and in experiment [12] was inactive. In addition, the call in experiment [13], in experiment [14], in [15], in experiment [16], in [17] and in [18] was inactive. The call in experiment [19] and in experiment [20] was inactive.
On to `CCCCN(CCCC)N=O`, for which the call in experiment [1], in experiment [2], in experiment [3], in experiment [4], in experiment [5] and in experiment [6] was inactive. Further, the compound was called inactive in experiment [7], in experiment [8], in experiment [9], in experiment [10], in experiment [11] and in [12]. The compound was called inactive in [13], in experiment [14], in experiment [15], in [16], in experiment [17] and in experiment [18]. In experiment [20], the compound was called inactive.
Regarding `C/C(=N\NC(=O)Nc1cc(F)cc(F)c1)c1ncccc1C(=O)O`, the result in [1], in [2], in experiment [3], in experiment [4], in [5] and in experiment [6] was inactive. Further, the call in [7], in experiment [8], in experiment [9], in [10], in experiment [11] and in experiment [12] was inactive. Moreover, the call in [13], in experiment [14], in experiment [15], in experiment [16], in experiment [17] and in [18] was inactive. For the same compound, in [20], the compound was classed as inactive.
On to `CC(C)Nc1ccc(Nc2ccccc2)cc1`, for which the call in experiment [1], in experiment [3], in experiment [4], in [5], in experiment [6] and in [7] was inactive. The outcome in [8], in experiment [9], in [10], in [11], in experiment [12] and in experiment [13] was inactive. Also, the result in experiment [15], in experiment [16], in [17], in experiment [18] and in experiment [20] was inactive. The AC50 was 54.8 µM (active) in [2], 43.2 µM (active) in [14] and 49.6 µM (active) in experiment [19].
